Compounds with a hit are over-represented: about 2.7% of the library has one in this group of screens.
Neddylation inh = cullin neddylation inhibition | P61081+Q13564 | TR-FRET cullin neddylation, biochemical | calls only at 25 µM | actives 0.58% (n = 360,000) | AID 651699; in the data active = inhibition above about 36%
Target sequence (P61081 whole entry, looked up): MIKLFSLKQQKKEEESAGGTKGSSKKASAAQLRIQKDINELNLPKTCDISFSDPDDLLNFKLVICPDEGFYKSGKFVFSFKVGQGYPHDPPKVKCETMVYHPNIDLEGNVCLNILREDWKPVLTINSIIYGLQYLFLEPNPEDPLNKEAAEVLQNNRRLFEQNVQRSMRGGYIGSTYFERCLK
Target sequence (Q13564 whole entry, looked up): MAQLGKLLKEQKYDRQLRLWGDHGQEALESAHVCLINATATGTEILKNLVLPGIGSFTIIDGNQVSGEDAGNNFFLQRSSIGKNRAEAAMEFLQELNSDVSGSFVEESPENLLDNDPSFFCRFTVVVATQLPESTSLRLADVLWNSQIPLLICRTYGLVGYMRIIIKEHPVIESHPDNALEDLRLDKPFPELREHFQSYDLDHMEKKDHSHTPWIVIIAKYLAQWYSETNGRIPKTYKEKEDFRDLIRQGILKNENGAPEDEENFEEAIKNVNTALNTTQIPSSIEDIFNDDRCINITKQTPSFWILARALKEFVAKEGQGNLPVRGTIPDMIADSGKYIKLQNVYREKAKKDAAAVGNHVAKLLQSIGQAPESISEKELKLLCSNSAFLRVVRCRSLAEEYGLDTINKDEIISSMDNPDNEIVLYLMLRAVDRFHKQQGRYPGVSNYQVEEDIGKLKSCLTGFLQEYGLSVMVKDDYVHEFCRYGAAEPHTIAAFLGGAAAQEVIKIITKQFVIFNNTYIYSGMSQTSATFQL
PfG6PD inh = PfG6PD (Plasmodium falciparum) enzyme inhibition | PfGluPho enzyme, NADPH resazurin-diaphorase fluorescence | inhibition, % at 20 µM | actives 0.78% (n = 350,000);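 active = inhibition reaching at least a set limit at 20 µM in the primary screen, cut at about 59% in these data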;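 also: 0% = DMSO wells with substrate and 100% = DMSO wells lacking glucose-6-phosphate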
FAS TE block = blocks the thioesterase domain of human fatty acid synthase; recombinant FAS-TE, OMFH fluorogenic substrate, fluorescence endpoint; inhibition, % at 15 µM; actives 0.67% (n = 360,000); P49327;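 active = compounds whose normalised, plate-corrected inhibition of enzyme fluorescence in the single-dose primary screen is 50% or more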;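 also: 0% = DMSO with enzyme and 100% = substrate without enzyme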
KLK7 zymogen act = activates the human kallikrein-7 zymogen; purified proKLK7, EDANS-DABCYL substrate fluorescence; 100% is mature enzyme control, 0% vehicle; activation, % at 7 µM; actives 0.9% (n = 370,000); P49862; AID 652039;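 active = activation above the mean of all tested compounds plus 3 SD, computed per campaign excluding outliers beyond control limits, cut at about 13% in these data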
Neddyl inh conf = confirmation of human cullin neddylation inhibitors; actives 13% (n = 1,800); calls only at 25 µM; AID 652217; TR-FRET cullin neddylation biochemical assay; shares compounds with Neddylation inh; in the data active = inhibition above about 40%;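 also: neddylation substrate is the cullin 1 ring ligase complex with SKP2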
Numbers without * were called inactive; i = inactive; nt = no result given; + = active, no number.

SMILES	Neddylation inh	PfG6PD inh	FAS TE block	KLK7 zymogen act	Neddyl inh conf
COC(=O)[C@H](C)N(Cc1cn(Cc2ccccc2)nn1)S(=O)(=O)c1ccccc1Br	nt	nt	nt	0.5	nt
COc1cccc2oc3cc(C#CC4(O)CCCCC4)ccc3c(=O)c12	nt	14.7	-0.3	-17.3	nt
O=C(Oc1ccc(C(=S)N2CCOCC2)cc1)c1ccc([N+](=O)[O-])cc1[N+](=O)[O-]	i	20.6	31.6	-0.3	nt
Clc1ccc(-c2cn3cccnc3n2)cc1Cl	i	-3.3	-1.4	5.6	nt
COc1ccc(NC(=O)c2ccc(-c3ccc(C(C)=O)cc3)o2)cn1	+	34.1	-6.2	3.8	i
COc1ccc(C(=O)N/N=C/c2sc(N3CCOCC3)nc2-c2ccccc2)cc1OC	+	-4.9	-1.3	-1.2	i
CC(C)CN1C(=O)[C@]2(CC(=O)N(C)C2c2ccccc2)c2cc(-n3cc(-c4ccccc4)nn3)ccc21 (stereo partly specified)	nt	nt	nt	0.6	nt
N#CC1=C(N)N(c2ccc(Br)cc2)C2=C(C(=O)CCC2)C1c1cccnc1 (stereo unspecified)	+	-9.0	-3.8	0.9	i
C=CCN1[C@H](CO)[C@H](c2ccc(Br)cc2)[C@@H]1C#N	nt	nt	nt	0.1	nt
O=C1C=CC(c2c[nH]c3ccccc23)CC1 (stereo unspecified)	i	nt	-8.6	0.4	nt
Cc1nc2ccc(S(=O)(=O)NCC(=O)NCc3ccccc3C)cc2s1	nt	nt	nt	0.7	nt
COC(=O)[C@]12C[C@H](CC(=O)NCC3CCCCC3)C(=O)N(Cc3ccco3)C1=C[C@H](C1CCCC1)O[C@@H]2C	nt	nt	nt	-0.1	nt
CCOc1ccc2[nH]c(=O)c(CN(Cc3ccco3)C(CC)c3nnnn3Cc3ccccc3)cc2c1 (stereo unspecified)	+	24.5	-8.6	-4.4	i
O=C(CN1CCc2onc(-c3ccc(-n4cc(C5=CCCCC5)nn4)cc3)c2C1=O)N1CCOCC1	nt	nt	nt	0.6	nt
Nc1cccc(-c2ccc(CO)o2)c1	+	10.3	-5.4	0.7	i
COc1ccc(/C=N/NC(=O)c2c(C)nc3ccc(Cl)cn23)cc1OC	i	4.1	-0.6	-1.3	nt
CCCCn1c(=NC(=O)c2ccc3c(c2)OCO3)c(C#N)cc2c(=O)n3cccc(C)c3nc21	+	-17.9	48.6	1.2	i
CC(NC(=O)c1cc2ccccn2n1)c1ccccc1 (stereo unspecified)	nt	nt	nt	-0.6	nt
O=C(COc1ccccc1)Nc1ccc(-c2nnc(-c3ccco3)o2)cc1	+	13.0	-3.2	0.2	i
COc1ccc(-c2cn3cccnc3n2)cc1NC(=O)c1cccs1	+	2.3	-4.3	3.9	+
COc1ccc(N(C(=O)CCl)C(C(=O)NCCc2ccccc2)c2cccs2)cc1 (stereo unspecified)	i	-10.6	62.6*	0.6	nt
CC(=O)c1sc(-c2ccc(F)cc2)cc1NS(=O)(=O)c1ccccc1	+	-23.8	-7.8	0.4	i
CCn1c2ccccc2c2cc(/C=N/NC(=O)c3ccc(O)cc3)ccc21	nt	14.9	9.3	-15.3	nt
O=C1c2ccccc2S(=O)(=O)c2cc(C(=O)N3CCN(c4ccccc4)CC3)ccc21	i	-3.0	20.3	0.2	nt
O=C(c1ccc(Cl)cc1)c1cc([N+](=O)[O-])ccc1N1CCOCC1	i	27.1	41.0	0.3	nt
SMILES	Neddylation inh	PfG6PD inh	FAS TE block	KLK7 zymogen act	Neddyl inh conf
COC(=O)[C@]12C[C@H](CC(=O)NCCC(C)C)C(=O)N(Cc3ccc4c(c3)OCO4)C1=C[C@H](C(C)C)O[C@@H]2C1CC1	nt	nt	nt	0.0	nt
CN(C(=O)COC(=O)c1ccccc1NC(=O)c1ccco1)C1CCS(=O)(=O)C1 (stereo unspecified)	i	-1.9	-4.7	0.2	nt
Cc1cc(C)c2c(N)c(C(=O)c3cccc(Cl)c3)sc2n1	+	1.4	5.4	5.9	i
CCCCN1CCN(C(=O)Cn2c(=O)c3ccccc3n(CC)c2=O)CC1	nt	nt	nt	-0.3	nt
COc1ccc(C(=O)Nc2ccc(S(=O)(=O)N3CCCCC3)cc2)cc1	i	22.2	14.5	0.1	nt
CCN(CC)c1cc(C)c2cc(NC(=O)c3ccccc3OC)ccc2n1	+	8.2	22.6	-116.1	i
Cc1nn(CCC#N)c(NC(=O)c2ccc(Cl)cc2)c1P(=O)(Nc1ccc([N+](=O)[O-])cc1)N1CCOCC1 (stereo unspecified)	i	-18.3	16.4	0.2	nt
CN(C)CCSc1nc(N)c2c3c(sc2n1)CN(C)CC3	+	26.2	-10.1	2.3	i
Cc1cccn2c(=O)c3cc(C(=O)N4CCCCC4C)sc3nc12 (stereo unspecified)	+	0.8	10.1	-0.8	+
Cc1ccc(-c2cc(-c3ccco3)c(C#N)c(=O)[nH]2)cc1	+	7.1	-39.7	-4.4	i
CCC(=O)N1CCc2cc(Br)c(S(=O)(=O)NCCCN(CC)Cc3ccccc3)cc21	nt	nt	nt	-0.1	nt
COc1ccccc1N1CCN(C(=O)c2cc3c(=O)n4cccc(C)c4nc3s2)CC1	+	-18.5	10.4	6.1	+
CCSc1nc2c(c(=O)[nH]1)C(c1ccccn1)C1=C(CC(C)(C)CC1=O)N2 (stereo unspecified)	nt	-2.0	-7.1	32.1*	nt
O=C(C[n+]1ccc2ccccc2c1)c1cccc2ccccc12	i	14.2	4.3	-1.0	nt
CCOC(=O)C1=C(O)c2ccccc2C(=O)/C1=C\c1ccc(C)cc1	i	95.7*	24.5	nt	nt
COc1cc(Br)cc(/C=N/NC(=O)Cc2ccccc2)c1O	+	-8.8	17.1	-46.8	i
c1cncc(CNc2ncnc3ccc(-c4ccc5c(c4)OCO5)cc23)c1	+	-0.9	0.3	-1.2	i
Cc1ccccc1CC(=O)Nc1ccc2c(C)cc(=O)oc2c1	+	2.3	-3.6	1.8	i
CC(=O)Oc1ccc2nc(/C=C/c3ccccc3)oc(=O)c2c1	+	3.1	20.4	0.4	i
O=C(N/N=C/c1sc(N2CCOCC2)nc1-c1ccccc1)c1cccc(S(=O)(=O)N2CCCC2)c1	nt	-18.0	25.7	-36.9	nt
COc1ccc2cc3cc(C(=O)NCCCN4CCc5ccccc5C4)sc3nc2c1	+	-9.6	-4.7	-13.3	+
O=c1c(-c2ccc(O)cc2)coc2c([C@@H]3O[C@H](CO)[C@@H](O)[C@H](O)[C@H]3O)c(O)ccc12	nt	-15.5	-9.9	12.2	nt
Cc1c(Oc2ccc(C(F)(F)F)cc2[N+](=O)[O-])ccc2c3c(c(=O)oc12)CCC3	+	1.0	22.4	-19.3	i
CC(C)C[C@H]1COc2cccc(F)c2S(=O)(=O)N1Cc1cn(Cc2ccc(F)cc2)nn1	nt	nt	nt	-0.3	nt
O=C(N/N=C/c1cn(Cc2ccccc2)c2ccccc12)c1cc(O)cc(O)c1	+	23.9	5.9	0.2	+
SMILES	Neddylation inh	PfG6PD inh	FAS TE block	KLK7 zymogen act	Neddyl inh conf
CC(C)CN1C(=O)N2Cc3ccccc3C2CS1(=O)=O (stereo unspecified)	nt	nt	nt	0.6	nt
COc1ccc(OC)c(S(=O)(=O)N2CCC(C(=O)N3CCN(C4CCCCC4)CC3)CC2)c1	nt	nt	nt	0.1	nt
CCCCCN1CCCCC(NC(=O)c2ccc(C)cc2)C1=O (stereo unspecified)	nt	nt	nt	0.4	nt
COc1ccc(N2C(=O)CC2(/C=C/c2ccccc2OC)C(=O)NC2CCCC2)cc1 (stereo unspecified)	i	7.3	16.6	-0.4	nt
COCCNC(=O)CSc1ccc(-c2nc3ccccc3[nH]2)cn1	+	-7.8	-3.9	-0.4	+
C#CCN1CC(N(C)CCOC(=O)c2cccs2)CS1(=O)=O (stereo unspecified)	nt	nt	nt	0.1	nt
Oc1ccc(C[C@H]2CNC(=S)N2C[C@H]2CCCN2C[C@H](Cc2ccccc2)N2C[C@H](Cc3ccc(O)cc3)N(CC3CCCCCC3)C2=S)cc1	i	nt	-57.4	-1.2	nt
Nc1ncnc2oc(-c3ccco3)c(-c3ccco3)c12	+	33.1	-2.8	-2.0	nt
O=C(Nc1ccc(Br)cc1)c1cc([N+](=O)[O-])cc([N+](=O)[O-])c1	i	7.9	54.9*	0.5	nt

Bioassay records as filed in PubChem BioAssay.
